Among all 370,000 compounds or so, about 4,700 (1.3%) were called active.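 Rule for the calls: active = inhibition above the plate cutoff, the mean of all test compounds on that plate plus 3 SD (cut at about 35% in these data); inactive = the rest.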 The entries come from a sample that favours actives as a whole.
Experiment: small molecules binding CAG repeat RNA – biochemical, fluorescence, primary screen (AID 651821);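 note: 0% = DMSO alone and 100% = 100 µM mitoxantrone as full dye displacement; higher means more dye released from RNA so lower well fluorescence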
Settings: r(CAG) RNA repeat, TO-PRO-1 dye displacement fluorescence; at 3 µM; active compounds read high

inhibition, inactive:
CC(CCN1CCC(C(O)(c2ccccc2)c2ccccc2)CC1)Oc1ccc(Cl)cc1 (stereo not drawn) 1.34%, O=C(O)c1ccc(N=NN2CCOCC2)cc1 3%, COC(=O)C1CN(Cc2cn(Cc3ccc(F)cc3)nn2)CCS(=O)(=O)N1Cc1ccc(Cl)cc1 (stereo not drawn) -1.1%, C[C@H](NC(=O)[C@@H]1Cc2ccccc2CN1C(=O)OC(C)(C)C)C(=O)NC1CCCC1 -7.18%, C=CCN1C(=O)[C@@H](CC(=O)N2CCN(C(=O)c3ccco3)CC2)[C@]2(C(=O)OC)CCCCC=C12 7.73%, COC(=O)C1CN(CC(C)C)CCS(=O)(=O)N1Cc1ccc(C)cc1 (stereo not drawn) 2.99%, COC(=O)[C@H](C(C)C)N1CCc2nnn(Cc3ccc(C)cc3)c2-c2ccccc2S1(=O)=O -0.02%, Cc1ccc(S(=O)(=O)N(C)C)cc1NC(=O)/C=C/c1cccs1 0.22%, CCc1ccc(C(=O)CSc2nnc(C)c(=O)[nH]2)cc1 1.9%, CC(C)CNc1cccc2c1S(=O)(=O)N(Cc1cn(Cc3ccc(Cl)cc3)nn1)Cc1ccccc1O2 5.62%, CCOC(=O)[C@H]1Nc2ccc(Cl)cc2[C@@H]2[C@H]1C1CC(c3ccccc31)N2C(=O)OCc1ccccc1 (stereo partly drawn) 8.62%, COC(=O)C[C@@H]1CC[C@@H]2[C@H](COc3ccc(NC(=O)c4cccc(F)c4)cc3C(=O)N2C)O1 -0.86%, CC(=O)N1CCC(C(=O)Nc2nc(-c3ccccc3)ns2)CC1 6.24%, C[C@H](O)[C@@H]1C(=O)N2CCc3c([nH]c4c(-c5ccc6c(c5)OCO6)cccc34)[C@@H]2C[C@@H]1N(C)C(=O)c1ccco1 5.15%, CCOC(=O)[C@]12CCCCC/C=C\1N(Cc1ccc(OC)cc1)C(=O)[C@H]2CC(=O)NCc1ccc(C)o1 3.94%, c1ccc(CN=C2Nc3ccccc3CS2)nc1 -3.75%, COc1cc(/C=C/C(=O)OCC(=O)Nc2cccc(Oc3ccccc3)c2)ccc1O 15.1%, COC(=O)[C@]12C[C@H](CC(=O)NCc3ccccc3)C(=O)N(CCC3=CCCCC3)C1=C[C@H](C(C)(C)C)O[C@@H]2C 1.7%, COc1ccc(Cn2c(O)c(/C=C3/C=CC=N3)c(=O)[nH]c2=O)cc1 4.64%, CCCCC(=O)Nc1nnc(S(=O)(=O)N(C)Cc2ccco2)s1 5.48%, CCCCc1ccc(S(=O)(=O)NC(=O)C2(C)CCN2C(=O)c2ccccc2)cc1 (stereo not drawn) 32.5%, CC(=O)Nc1ccc(S(=O)(=O)Nc2ccc(-c3ccc4nnc(C)n4n3)cc2)cc1 6.21%, COc1ccc(CNC(=O)COC(=O)C(CCSC)N2C(=O)c3ccccc3C2=O)cc1 (stereo not drawn) 3.76%, O=C(COc1ccc2c(C(F)(F)F)cc(=O)oc2c1)Nc1ccc2c(c1)OCCO2 4.46%, O=C(NCc1ccc(Cl)cc1)C1CCCN(c2nc3ccccc3o2)C1 (stereo not drawn) 5.58%, COC(=O)[C@]12C[C@H](CC(=O)NCCC(C)C)C(=O)N(CCc3ccc(OC)c(OC)c3)C1=C[C@H](C(C)(C)C)O[C@@H]2C 0.35%, CCCCCCC(=O)Nc1nc(C)c(-c2csc(Nc3cccc(OC)c3)n2)s1 28.5%, COc1ccc(NC(=O)CC2COc3ccccc3O2)c(OC)c1 (stereo not drawn) -0.79%, CN1CCCc2nc(-c3ccccc3)ccc21 1.01%, CC1=C(C(=O)N(C)C)C(c2ccccc2OC(F)F)NC(=O)N1 (stereo not drawn) -5.88%, O=S1(=O)c2ccc(Br)cc2OC[C@@H](Cc2ccccc2)N1Cc1cn(Cc2ccco2)nn1 4.58%, CC(=O)c1cc(-c2ccc3ccccc3c2)c(=O)n2c1CCC2 5.03%, CN(C(N)=NC(=O)/C=C/c1ccccc1)C(C#Cc1ccccc1)Cc1ccccc1 (stereo not drawn) 3.26%, CC(=O)N1C(=O)/C(=C2\SC(=S)N(NC(=O)c3ccc(O)cc3)C2=O)c2ccccc21 14%, COc1ccc(C(C)(NC(C)=O)c2nc(-c3ccc(S(C)(=O)=O)cc3)cs2)cc1 (stereo not drawn) -0.32%, COc1cccc(CNC(=O)[C@H]2CCCN2C(=O)[C@H]2CCCN2C(=O)c2ccc(F)cc2)c1 0.66%, O=C(Nc1cccc(F)c1)N1C2CCC1CC(O)(c1cccnc1)C2 (stereo not drawn) -2.98%, COC(=O)[C@]12C[C@H](CC(=O)NCc3cccc(C(F)(F)F)c3)C(=O)N(Cc3ccc4c(c3)OCO4)C1=C[C@H](COCc1ccccc1)O[C@@H]2C 7.43%, COc1ccc(-c2ccc3c(n2)CCCN3S(=O)(=O)c2ccc(C)cc2)cc1 4.71%, COc1ccc(-n2c(SCC(=O)Nc3ccccc3-c3ccccc3)nnc2-c2cccnc2)cc1 0.96%, C=CCN1C(=O)[C@H](CC(=O)NCCCN2CCCC2=O)[C@@]2(C(=O)OCC)CCCC=C12 1.48%, COc1cccc(N(C)C(=O)[C@@H](C)[C@@H](O)c2ccc3ccccc3c2)c1 -1.62%, CC(=O)C1=C(O)C(=O)N(c2ccc(S(N)(=O)=O)cc2)C1c1ccccc1F (stereo not drawn) 2.58%

inhibition, active:
O=C(O)c1ccc(NC(=O)c2cn(-c3ccccc3)nc2-c2ccc(Cl)cc2)cc1 80.9%, Cc1ccc(C)c(Cn2nnc3c(=O)[nH]c(C(=O)Nc4ccc(F)cc4)nc32)c1 60.2%, CCCCC[C@@H]1C=C(C(=O)O)[C@H](c2ccc(C#N)cc2)N1S(=O)(=O)c1ccc(C)cc1 62.3%, O=C(NNc1c2ccccc2nc2ccccc12)c1cc2ccccc2cc1O 49.2%, O=C(Nc1ccc2c(c1)CCC2)c1cccc(S(=O)(=O)Nc2ccccc2Cl)c1 57.2%, N#Cc1ccccc1CN1C(=O)S/C(=C/c2cccn2-c2cccc(C(=O)O)c2)C1=O 58.4%, Cc1cc(C)cc(Oc2c(C(F)(F)F)oc3cc(OCC(=O)O)ccc3c2=O)c1 44.4%, Cc1cc(OC(C)C(=O)Nc2ccc(S(=O)(=O)Nc3onc(C)c3C)cc2)cc(C)c1Cl (stereo not drawn) 75.6%, O=c1ccc2c(-c3ccccc3S(=O)(=O)O)c3ccc(O)c(O)c3oc-2c1O 66.8%, CCc1nnc(NS(=O)(=O)c2ccc(NC(=O)c3cccc(OC(F)(F)C(F)F)c3)cc2)s1 72.6%

Source: PubChem BioAssay AID651821 (The Scripps Research Institute Molecular Screening Center, 2012)
